Test systems include HCT-15 colon; HT29 colon; SNB-75 CNS; SNB-19 CNS; U251 CNS; PC-3 prostate; SK-MEL-5 melanoma; UACC-62 melanoma; LOX IMVI melanoma; SK-MEL-28 melanoma; SK-MEL-2 melanoma; EKVX NSCLC; UO-31 renal; TK-10 renal; ACHN renal; CAKI-1 renal; A498 renal; CCRF-CEM leukemia; MOLT-4 leukemia; SN12C renal.
Holding throughout (experiment): NCI-60 one-dose screen, 48 h (100 = growth as untreated, 0 = no growth, -100 = all killed)
What all share (conditions): 10 µM unless noted

This is part of a sample that, as a whole, favours compounds with a hit. Of some 83,000 tested, about 20% had one in any assay.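 Each cell line was grown in a 96-well plate and treated with one concentration of compound for 48 hours. Values below 10 were considered active.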 A number with no mark means an inactive call. Active and inactive are the calls of the source.

For `COc1ccc(-c2nc(N=Nc3c(O)[nH]c4ccccc34)nc(N3CCOCC3)c2C#N)cc1`, the growth is 69.9% in the test on HCT-15 colon; 49.2% in the test on HT29 colon; 44% with SNB-75 CNS; 72.6% in the test with SNB-19 CNS; 37.8% with U251 CNS; 72.7% in the test on PC-3 prostate. The growth in the test with SK-MEL-5 melanoma is 57.5%; in the test with UACC-62 melanoma, 50.3%; in the test on LOX IMVI melanoma, 66.8%; in the test with SK-MEL-28 melanoma, 72.2%; in the test on SK-MEL-2 melanoma, 77.9%; in the test with EKVX NSCLC, 74.5%. Also, the growth is 84.8% in the test with UO-31 renal; 71.5% in the test on TK-10 renal; 25% in the test on ACHN renal; 43.3% in the test with CAKI-1 renal; 67.4% in the test with A498 renal; 75.5% with CCRF-CEM leukemia. The growth with MOLT-4 leukemia was 80.8%.

For the molecule `NC(=S)N/N=C/c1ccc(OC(=O)COc2cc(Cl)c(Cl)cc2Cl)cn1`, the growth with HCT-15 colon was 81%; with HT29 colon it was 70.7%; in the test on SNB-75 CNS, 98.8%; in the test on SNB-19 CNS, 91.6%; in the test with U251 CNS it was 54%; in the test on PC-3 prostate it was 59.8%. Also, the growth is 21.8% in the test on SK-MEL-5 melanoma; 39.7% in the test with UACC-62 melanoma; 25.1% with LOX IMVI melanoma; 89% with SK-MEL-28 melanoma; 59.1% in the test on SK-MEL-2 melanoma; 106% with EKVX NSCLC. The growth in the test on SN12C renal is 43.9%; with UO-31 renal, 22.1%; in the test with ACHN renal, 18.4%; in the test on CAKI-1 renal it was 36.4%; in the test on CCRF-CEM leukemia it was 40.7%; in the test on MOLT-4 leukemia, 31.3%.

With `Cc1ccccc1C(c1ccccc1)c1ccccc1C`, the growth is 95.6% in the test with HCT-15 colon; 95.8% in the test with HT29 colon; 79.5% in the test with SNB-75 CNS; 98.7% in the test with SNB-19 CNS; 99.3% in the test with U251 CNS; 83.2% with PC-3 prostate. The growth with SK-MEL-5 melanoma is 77.8%; in the test with UACC-62 melanoma, 100%; in the test on LOX IMVI melanoma, 94.9%; in the test with SK-MEL-28 melanoma, 103%; with SK-MEL-2 melanoma it was 101%; with EKVX NSCLC, 96.3%. For the same molecule, the growth with SN12C renal was 96.8%; with UO-31 renal, 79.2%; with ACHN renal it was 94.2%; with CAKI-1 renal, 87.6%; in the test on A498 renal, 83.6%; in the test on CCRF-CEM leukemia, 83.3%. The growth with MOLT-4 leukemia was 93.5%.

Turning to `O=C(Nc1ccc2ncnc(Nc3ccc(Oc4cccc(F)c4)c(Cl)c3)c2c1)c1ccc(CNCCO)cc1`, the growth was 22.8% in the test with HCT-15 colon; -69.2% (active) with HT29 colon; 65.1% in the test on SNB-75 CNS; 58.8% with SNB-19 CNS; -34% (active) in the test on U251 CNS; 27.7% with PC-3 prostate. The growth in the test on SK-MEL-5 melanoma is 73.7%; with UACC-62 melanoma it was 106%; in the test with LOX IMVI melanoma it was -76.2% (active); in the test on SK-MEL-28 melanoma it was -44.9% (active); with SK-MEL-2 melanoma, 94.2%; in the test with EKVX NSCLC, 47.9%. The growth is 48.6% in the test with SN12C renal; 73.9% in the test on UO-31 renal; 55.4% in the test on CAKI-1 renal; 71.6% in the test on A498 renal; -19.9% (active) with CCRF-CEM leukemia; -0.727% (active) in the test with MOLT-4 leukemia.

On to `COc1ccc(C(=O)/C=C/c2ccc(OCc3ccccc3)c(OC)c2)cc1OC`, for which the growth is 45.8% in the test on HCT-15 colon; 10.6% with HT29 colon; 34.1% with SNB-75 CNS; 87.1% in the test with SNB-19 CNS; 10.1% with U251 CNS; 46% in the test with PC-3 prostate. Moreover, the growth in the test with SK-MEL-5 melanoma was 66.1%; with UACC-62 melanoma, 70.8%; in the test on LOX IMVI melanoma it was 34.3%; in the test with SK-MEL-28 melanoma, 89.6%; in the test with SK-MEL-2 melanoma, 83.5%; with EKVX NSCLC it was 54.7%. Also, the growth was 43.8% with UO-31 renal; 48.4% in the test on TK-10 renal; 79.8% with ACHN renal; 55.5% with CAKI-1 renal; 17.4% in the test on CCRF-CEM leukemia; 44.8% in the test on MOLT-4 leukemia.

Consider `COc1ccc(-c2nc(SCC(C)C)nc(N/N=C(/C)c3ccc(OC)c(OC)c3)c2C#N)cc1`, for which the growth with HCT-15 colon was 79.8%; in the test with HT29 colon, 90.4%; in the test with SNB-75 CNS it was 80.2%; in the test with SNB-19 CNS, 78.2%; in the test on U251 CNS, 89.6%; in the test on PC-3 prostate it was 52.5%. In addition, the growth was 74.6% with SK-MEL-5 melanoma; 81.2% with UACC-62 melanoma; 84.3% in the test on LOX IMVI melanoma; 84.5% in the test on SK-MEL-28 melanoma; 103% in the test with SK-MEL-2 melanoma; 89.5% in the test on EKVX NSCLC. For the same molecule, the growth with SN12C renal is 76.1%; in the test on UO-31 renal, 54.4%; in the test on ACHN renal it was 90.5%; in the test on CAKI-1 renal it was 86%; in the test with A498 renal it was 67.9%; in the test on CCRF-CEM leukemia it was 70.3%. In the test on MOLT-4 leukemia, the growth is 55.3%.

`CC(=O)OC1CCC2(C)C(CCC3C4CC=C(C(C)=O)C4(C)OC(=O)CC32)C1` (stereo not drawn): the growth in the test with HCT-15 colon is 5.27% (active); in the test on HT29 colon it was -59.4% (active); in the test with SNB-75 CNS, 95%; with SNB-19 CNS, 94.6%; with U251 CNS, 54.8%; in the test on PC-3 prostate it was 73.2%. Further, the growth in the test with SK-MEL-5 melanoma is 54.7%; with UACC-62 melanoma, 37.8%; in the test with LOX IMVI melanoma, -19.9% (active); in the test on SK-MEL-28 melanoma it was 4.51% (active); in the test with SK-MEL-2 melanoma it was 17.7%; in the test with EKVX NSCLC it was 87.2%. The growth in the test with UO-31 renal is 21.3%; with TK-10 renal, -20.2% (active); in the test with ACHN renal it was 7.04% (active); in the test on CAKI-1 renal, 39.4%; with CCRF-CEM leukemia, -27.5% (active); in the test on MOLT-4 leukemia, -37.1% (active).

As for `O=C1CCCCCCCCC(O)C(O)CCCC(c2cccs2)O1` (stereo not drawn), the growth with HCT-15 colon was 96.7%; with HT29 colon it was 114%; in the test on SNB-75 CNS, 102%; in the test on SNB-19 CNS, 87.1%; in the test with U251 CNS it was 98.3%; with PC-3 prostate it was 88.2%. Further, the growth in the test on SK-MEL-5 melanoma was 91%; in the test on UACC-62 melanoma it was 81.8%; in the test with LOX IMVI melanoma it was 96.5%; in the test on SK-MEL-28 melanoma, 123%; in the test on SK-MEL-2 melanoma, 120%; in the test on SN12C renal it was 106%. Besides, the growth with UO-31 renal was 75.2%; with TK-10 renal, 115%; with ACHN renal it was 94.8%; with CAKI-1 renal it was 93.9%; in the test on A498 renal, 102%; with CCRF-CEM leukemia, 47.4%. In the test on MOLT-4 leukemia, the growth is 31%.

For the origin of these results see PubChem BioAssay (NCI).
